# Source: PubChem
# JMJD2A Tudor = inhibitors of human JMJD2A Tudor domain; AID 504339; O75164; 4.4% of 390,000 active; Potency, µM (titrated, usually from 114 µM), for inactives: at the top dose activity change, negative = inhibition, hits mostly inhibitors; AlphaScreen JMJD2A-Tudor / H3K4me3 peptide binding; further: on the % scale 0 is the no-effect control and ±100 the full control effect; nearly all actives have a fitted effect of over 50% in size
# PLK1 PBD inh = PLK1 (human) polo-box domain binding inhibition; P53350; Plk1 PBD binding of FITC phosphopeptide, fluorescence polarization; Potency, µM, for the others: max response, negative = inhibition, usual class: inhibitors; 2.8% of 360,000 active; AID 720504; further: series mostly up to about 57 µM; on the % scale 0 is the no-effect control and ±100 the full control effect; nearly all actives have a fitted effect of over 65% in size
# Sfp inh = inhibitors of Bacillus subtilis Sfp phosphopantetheinyl transferase. Biochemical Sfp PPTase activity, qHTS. Q9F4F7. 3.5% of 310,000 active. Potency, µM, for the others: largest response in the series, negative = inhibition, actives largely listed as inhibitors;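 further: the enzyme is Sfp with the accession as filed and its product quenches rhodamine fluorescence; 0% = enzyme reaction without inhibitor and -100% = no enzyme wells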
#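 Sfp 15 nM + cpd, 15 min RT; start w/ rhodamine-CoA 5 uM, BHQ-2-YbbR 12.5 uM (final); 50 mM Hepes pH 7.6, 10 mM MgCl2, 0.01% NP-40, 0.01% BSA; read 525/598 nm at 0 and 30 min.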
# G9a inh = inhibitors of human histone lysine methyltransferase G9a. 8.8% of 350,000 active. Q96KQ7. G9a H3K9 monomethylation, AlphaScreen, 2 h. Potency, µM (series often up to 102 µM), for inactives: top-dose activity, negative = inhibition, usual class: inhibitors; further: on the % scale 0 is the no-effect control and ±100 the full control effect; nearly all actives have a fitted effect of over 75% in size
#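 AlphaScreen detection with an anti-monomethyl H3K9 antibody quantified product after a 2 h room-temperature reaction containing 500 nM biotinylated H3K9 peptide, 20 µM SAM and 20 nM enzyme, which had been preincubated 15 min with compound.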
# HP1b binding inh = HP1-beta chromodomain-methylated histone interaction inhibition. P83916. AlphaScreen HP1-beta / biotin-H3K9me3 peptide binding. Potency, µM (highest dose often 114 µM), inactives show at the highest dose activity change, negative = inhibition, hits mostly inhibitors. 0.56% of 390,000 active. AID 540317; further: nearly all actives have a fitted effect of over 70% in size
#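 Compound inhibition of the preformed complex between 50 nM HP1-beta and 50 nM biotinylated H3K9me3 peptide was read by AlphaScreen. Buffer was PBS pH 7.4 with 0.01% Tween-20. Incubations ran 30 min at room temperature, with 10 ug/mL donor/acceptor beads.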
# BAZ2B inh = BAZ2B (human) inhibition; Q9UIF8; AlphaScreen BAZ2B-H3K14Ac peptide displacement; Potency, µM (top dose mostly 114 µM), inactives show at the top dose activity change, negative = inhibition, hits mostly inhibitors; 4.4% of 360,000 active; AID 504333; further: on the % scale 0 is the no-effect control and ±100 the full control effect; nearly all actives have a fitted effect of over 60% in size
#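 BAZ2B 50 nM plus b-H3(5-23)K14Ac 50 nM, PBS pH 7.4/0.01% Tween-20, 30 min RT; compound added (max 110 uM), 30 min RT; streptavidin donor/Ni-chelate acceptor beads 10 ug/mL final, 20 min dark; AlphaScreen read.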
# Starred values were filed as active, the others as inactive; i = inactive; ? = inconclusive; · = not tested or not shown; [ ] = remark or other dose. Rows were chosen to be rich in hits. Some 12% of all compounds tested hit in one or more screens of this group. The call rests on the fitted dose curve; in most records, active means well fitted curve in the direction sought with a large enough effect; inconclusive means small, poorly fitted or top-dose-only effect, or another doubt; inactive means no such curve, though single readings can be large; an effect the other way counts as inactive or inconclusive. Potency means the concentration at half of the fitted maximal effect.
SMILES,JMJD2A Tudor,PLK1 PBD inh,Sfp inh,G9a inh,HP1b binding inh,BAZ2B inh
S=c1[nH]nc(-c2ccncc2)n1CC1CCCO1 (stereo not given),45µM*,-10%,?,?,-10%,-8%
O=C(NN=Cc1ccc(O)c(O)c1)c1ccccc1,·,5%,·,·,·,·
Cc1cc(C)c(S(=O)(=O)Nc2ccc(N(C)C)cc2)c(C)c1-n1cnnn1,?,-11%,-3%,3.5µM*,-27%,40µM*
O=C(CCCOc1ccc(Cl)cc1Cl)Nc1ccccc1C(=O)O,-13%,-10%,21%,-3%,32%,-1%
COc1ccccc1NS(=O)(=O)c1ccc(N/N=C/c2ccccc2OCC(=O)O)c([N+](=O)[O-])c1,56µM*,-29%,-14%,20µM*,?,40µM*
Cc1ccc(C(=O)Nc2cccc(C(=O)O)c2)cc1S(=O)(=O)N1CCCC1,-3%,·,·,13%[59 µM],39%,4%
Cc1ccccc1NC(=O)c1ccccc1NC(=O)CCC(=O)O,-9%,5%,29%,11%[59 µM],32%,-3%
O=C(OCCOc1ccccc1)c1n[nH]c2ccccc12,11%,6%,-1%,1%,14%,1%
CCn1c(SCc2nc3sc(C(=O)O)c(C)c3c(=O)[nH]2)nc2ccccc21,40µM*,?,?,2.5µM*,28µM*,25µM*
CCCC(=O)NC(=S)Nc1nc(-c2ccc(OC)cc2)cs1,1%,2%,3%,15%[59 µM],36%,0%
O=C1NC(=O)/C(=C\c2ccccc2Oc2ccc(F)c(F)c2)S1,-21%,27µM*,15%,-3%[59 µM],-1%,-28%
O=C(CN1CC(=O)Oc2ccccc21)OCC(=O)c1ccc(F)cc1,10µM*,-14%,50µM*,?,39%,8.9µM*
O=C(Nc1nc(-c2ccccc2)cs1)NC1CCCCC1,-25%,-2%,6%,13%[59 µM],14%,-6%
CCCCN(NC(C)=O)c1nc(Cl)nc(NC(C)C)n1,-9%,-2%,15%,50µM*,17%,0%
O=C(COc1ccccc1/C=C1\SC(=O)NC1=O)Nc1ccccc1,-23%,?,3%,-49%,2%,·
CC1CCN(C(=O)c2ncn(Cc3ccccc3)c2C(=O)N2CCC(C)CC2)CC1,-17%,-9%,·,·,24%,·
CC(C)c1ccc(S(=O)(=O)c2ccc(NN)cc2)cc1,-12%,-28%,2%,10µM*,50%,-10%
COc1ccc2nc(N3CCC(C)CC3)c(C#N)cc2c1,489%,-7%,40µM*,421%[59 µM],i,i
COCc1cc(C)nc(OCC(=O)N/N=C/c2ccc(C)o2)c1C#N,-1%,1%,4µM*,45µM*,54%,12%
Cn1c(=O)c2c(SCC(=O)NCC3CCCO3)nc(-c3cccc(F)c3)nc2n(C)c1=O (stereo not given),-13%,·,·,6%[59 µM],14%[57 µM],-11%
O=C(CCCN1C(=O)/C(=C/c2ccccc2)SC1=S)NCCCn1ccnc1,?,-9%,10%,-23%,-9%,45µM*
O=C(NCc1ccccc1)c1c2c(nc3ccccc13)C(=O)N(C1CCCCC1)C2,-17%,·,·,-1%[59 µM],22%,-15%
CCOc1ccc(C(=O)CSCCC(=O)O)cc1,-12%,-14%,25µM*,32µM*,45%,·
Cc1ccc(S(=O)(=O)NN2Cc3ccccc3C2=N)cc1,-12%,-7%,?,16µM*,35%,·
CCC(C)NC(=O)c1ccc2c(c1)S(=O)(=O)c1ccccc1C2=O (stereo not given),-13%,1%,1%,20µM*,22%,-34%
COc1cc2ncnc(NCc3cccc(F)c3F)c2cc1OC,-9%,-7%,-1%,45µM*,49%,-4%
COc1cc2nc(N(CCCN(C)C)C(=O)c3ccc(S(=O)(=O)N4CCc5ccccc54)cc3)sc2cc1OC,50µM*,-20%,·,11µM*,?,?
Cc1ccc(NC(=S)Nc2ccc3cn[nH]c3c2)c(C)c1,-11%,-10%,2%,?,-11%,-30%
